# Assay results taken from PubChem BioAssay.
# Activity calls are given as the source filed them.
# Columns and labels:
# [1] = binders of probe aFSTL3 on microarray, primary screen, stem cell growth factor project, biochemical, small-molecule microarray, fluorescence 635/667 (AID 1064); settings: higher = more signal;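 also: measures binding of the biotinylated anti-FSTL3 antibody to printed compounds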
# [2] = binders from COS7 lysate, DM2A8 probe, primary screen, torsin A project, cell lysate, small-molecule microarray, fluorescence 635/667 (AID 1065); settings: higher = more signal, COS7 lysate expressing mutant human TOR1A
# [3] = binders of probe aFGF2 on microarray, primary screen, stem cell growth factor project, biochemical, small-molecule microarray, fluorescence 635/667 (AID 1067); settings: higher = more signal;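 also: measures binding of biotinylated aFGF2 protein to printed compounds on slides; z-score merges feature fluorescence and signal-to-noise across triplicate slides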
# [4] = binders of probe aFGF10 on microarray, primary screen, stem cell growth factor project, biochemical, small-molecule microarray, fluorescence 635/667 (AID 1071); settings: higher = more signal;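 also: score merges 667 nm spot intensity and signal to noise from triplicate slides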
# [5] = biological target: Neurogenic locus notch homolog protein 2 (Homo sapiens) (UniProt Q04721); assay: Notch2 binders on small-molecule microarrays, primary screen, biochemical, small-molecule microarray, 635 nm fluorescence, stem cell growth factors (AID 1073); settings: Notch2 binding, higher = more signal
# [6] = biological target: Pro-neuregulin-1, membrane-bound isoform (Homo sapiens) (UniProt Q02297); assay: NRG1 binders on small-molecule microarrays, primary screen, psychiatric disease protein project, biochemical, small-molecule microarray, fluorescence 635/667 (AID 1075); settings: NRG1 binding, 635 nm fluorescence, higher = more signal;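 also: score combines 667 nm spot fluorescence with signal to noise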
# [7] = system: Neuregulin-1 EGF-like domain; assay: binders of neuregulin-1 EGF-like domain, primary screen, biochemical, small-molecule microarray, 635 nm fluorescence (AID 1081); settings: small-molecule microarray binding, higher = more signal;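 also: binding of the protein to compounds printed on small-molecule microarray slides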
# [8] = FRG1 promoter luciferase signal modulators, primary screen, FRG1 inhibition for FSHD, cell-based, C2C12 myotubes, firefly/Renilla luciferase, luminescence (AID 1084); settings: higher = more signal, called active from +8 up or from −8 down
# [9] = binders of probe aFST on microarray, primary screen, stem cell growth factor project, biochemical, small-molecule microarray, fluorescence 635/667 (AID 1086); settings: higher = more signal;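 also: score merges 667 nm fluorescence with signal-to-noise of each printed compound spot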
# [10] = binders of probe aHhip on microarray, primary screen, stem cell growth factor project, biochemical, small-molecule microarray, fluorescence 635/667 (AID 1087); settings: higher = more signal;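 also: score merges spot fluorescence at 667nm with spot signal to noise ratio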
# [11] = system: PRMT1 (protein arginine N-methyltransferase 1); assay: PRMT1 binders on small-molecule microarrays, primary screen, biochemical, small-molecule microarray, 635 nm fluorescence (AID 1088); settings: small-molecule microarray binding, higher = more signal;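 also: binding of Prmt1 protein to compounds spotted on small-molecule microarray slides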
# [12] = yeast growth modulation, basal conditions, primary screen, YJM789 clinical isolate, OD600, 24 h (AID 1089);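 also: growth of clinical yeast isolate S. cerevisiae YJM 789 seeded 1000 cells per well; test concentration not given here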; settings: S. cerevisiae YJM789 growth, higher = more signal, called active from +8 up or from −8 down
# [13] = fission yeast growth modulation, primary screen, strain 972, OD600, 24 h, no modulator (AID 1090);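 also: basal condition with compound alone and no growth modifier present; test concentration not given here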; settings: S. pombe 972 growth, higher = more signal, called active from +8 up or from −8 down
# [14] = S. cerevisiae growth modulation with rapamycin, primary screen, strain BY4716, OD600, 96 h (AID 1091); settings: higher = more signal, called active from +8 up or from −8 down; also: test concentration not given here
# [15] = biological target: Torsin-1A-interacting protein 2 (Homo sapiens) (UniProt Q8NFQ8); assay: LULL1 binders on small-molecule microarray, primary screen, cell lysate, human LULL1 lysate, 635/667 nm fluorescence (AID 1092); settings: hLULL1 lysate binding, 635 nm fluorescence, higher = more signal;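 also: probe is lysate of COS7 cells overexpressing human LULL1; score merges per-feature 667 nm fluorescence with signal-to-noise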
# [16] = E. coli growth modulation, two-sided OD650, primary screen, E. coli filamentation project, strain DRC41, 24 h (AID 1093); settings: OD650, 24 h, higher = more signal, called active from +8 up or from −8 down;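 also: MC1000 strain lacking acrAB efflux and sulA so SOS filamentation is blocked; test concentration not given here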
# [17] = small-molecule microarray binders of probe aLefty2, primary screen, biochemical, biotinylated probe, 635/667 nm fluorescence (AID 1094); settings: higher = more signal;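 also: score merges spot fluorescence near 667 nm with spot signal-to-noise ratio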
# [18] = system: Noggin (protein binding on small-molecule microarray); assay: Noggin binders on small-molecule microarray, primary screen, biochemical, 635/667 nm fluorescence (AID 1095); settings: 635 nm fluorescence, higher = more signal;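 also: score merges 667 nm feature fluorescence with signal to noise over triplicate slides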
# [19] = biological target: Neurogenic locus notch homolog protein 3 (Homo sapiens) (UniProt Q9UM47); assay: NOTCH3 binders on small-molecule microarray, primary screen, biochemical, 635/667 nm fluorescence (AID 1096); settings: NOTCH3 binding, 635 nm fluorescence, higher = more signal
# [20] = small-molecule microarray binders of probe aEGFR, primary screen, biochemical, biotinylated probe, 635/667 nm fluorescence (AID 1097); settings: higher = more signal;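 also: probe is a biotinylated anti-EGFR antibody binding compounds printed on slides; score combines fluorescence near 667 nm and signal to noise of each spot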
# Chain of Neurogenic locus notch homolog protein 2 (Homo sapiens) (Q04721 whole entry, looked up, canonical isoform): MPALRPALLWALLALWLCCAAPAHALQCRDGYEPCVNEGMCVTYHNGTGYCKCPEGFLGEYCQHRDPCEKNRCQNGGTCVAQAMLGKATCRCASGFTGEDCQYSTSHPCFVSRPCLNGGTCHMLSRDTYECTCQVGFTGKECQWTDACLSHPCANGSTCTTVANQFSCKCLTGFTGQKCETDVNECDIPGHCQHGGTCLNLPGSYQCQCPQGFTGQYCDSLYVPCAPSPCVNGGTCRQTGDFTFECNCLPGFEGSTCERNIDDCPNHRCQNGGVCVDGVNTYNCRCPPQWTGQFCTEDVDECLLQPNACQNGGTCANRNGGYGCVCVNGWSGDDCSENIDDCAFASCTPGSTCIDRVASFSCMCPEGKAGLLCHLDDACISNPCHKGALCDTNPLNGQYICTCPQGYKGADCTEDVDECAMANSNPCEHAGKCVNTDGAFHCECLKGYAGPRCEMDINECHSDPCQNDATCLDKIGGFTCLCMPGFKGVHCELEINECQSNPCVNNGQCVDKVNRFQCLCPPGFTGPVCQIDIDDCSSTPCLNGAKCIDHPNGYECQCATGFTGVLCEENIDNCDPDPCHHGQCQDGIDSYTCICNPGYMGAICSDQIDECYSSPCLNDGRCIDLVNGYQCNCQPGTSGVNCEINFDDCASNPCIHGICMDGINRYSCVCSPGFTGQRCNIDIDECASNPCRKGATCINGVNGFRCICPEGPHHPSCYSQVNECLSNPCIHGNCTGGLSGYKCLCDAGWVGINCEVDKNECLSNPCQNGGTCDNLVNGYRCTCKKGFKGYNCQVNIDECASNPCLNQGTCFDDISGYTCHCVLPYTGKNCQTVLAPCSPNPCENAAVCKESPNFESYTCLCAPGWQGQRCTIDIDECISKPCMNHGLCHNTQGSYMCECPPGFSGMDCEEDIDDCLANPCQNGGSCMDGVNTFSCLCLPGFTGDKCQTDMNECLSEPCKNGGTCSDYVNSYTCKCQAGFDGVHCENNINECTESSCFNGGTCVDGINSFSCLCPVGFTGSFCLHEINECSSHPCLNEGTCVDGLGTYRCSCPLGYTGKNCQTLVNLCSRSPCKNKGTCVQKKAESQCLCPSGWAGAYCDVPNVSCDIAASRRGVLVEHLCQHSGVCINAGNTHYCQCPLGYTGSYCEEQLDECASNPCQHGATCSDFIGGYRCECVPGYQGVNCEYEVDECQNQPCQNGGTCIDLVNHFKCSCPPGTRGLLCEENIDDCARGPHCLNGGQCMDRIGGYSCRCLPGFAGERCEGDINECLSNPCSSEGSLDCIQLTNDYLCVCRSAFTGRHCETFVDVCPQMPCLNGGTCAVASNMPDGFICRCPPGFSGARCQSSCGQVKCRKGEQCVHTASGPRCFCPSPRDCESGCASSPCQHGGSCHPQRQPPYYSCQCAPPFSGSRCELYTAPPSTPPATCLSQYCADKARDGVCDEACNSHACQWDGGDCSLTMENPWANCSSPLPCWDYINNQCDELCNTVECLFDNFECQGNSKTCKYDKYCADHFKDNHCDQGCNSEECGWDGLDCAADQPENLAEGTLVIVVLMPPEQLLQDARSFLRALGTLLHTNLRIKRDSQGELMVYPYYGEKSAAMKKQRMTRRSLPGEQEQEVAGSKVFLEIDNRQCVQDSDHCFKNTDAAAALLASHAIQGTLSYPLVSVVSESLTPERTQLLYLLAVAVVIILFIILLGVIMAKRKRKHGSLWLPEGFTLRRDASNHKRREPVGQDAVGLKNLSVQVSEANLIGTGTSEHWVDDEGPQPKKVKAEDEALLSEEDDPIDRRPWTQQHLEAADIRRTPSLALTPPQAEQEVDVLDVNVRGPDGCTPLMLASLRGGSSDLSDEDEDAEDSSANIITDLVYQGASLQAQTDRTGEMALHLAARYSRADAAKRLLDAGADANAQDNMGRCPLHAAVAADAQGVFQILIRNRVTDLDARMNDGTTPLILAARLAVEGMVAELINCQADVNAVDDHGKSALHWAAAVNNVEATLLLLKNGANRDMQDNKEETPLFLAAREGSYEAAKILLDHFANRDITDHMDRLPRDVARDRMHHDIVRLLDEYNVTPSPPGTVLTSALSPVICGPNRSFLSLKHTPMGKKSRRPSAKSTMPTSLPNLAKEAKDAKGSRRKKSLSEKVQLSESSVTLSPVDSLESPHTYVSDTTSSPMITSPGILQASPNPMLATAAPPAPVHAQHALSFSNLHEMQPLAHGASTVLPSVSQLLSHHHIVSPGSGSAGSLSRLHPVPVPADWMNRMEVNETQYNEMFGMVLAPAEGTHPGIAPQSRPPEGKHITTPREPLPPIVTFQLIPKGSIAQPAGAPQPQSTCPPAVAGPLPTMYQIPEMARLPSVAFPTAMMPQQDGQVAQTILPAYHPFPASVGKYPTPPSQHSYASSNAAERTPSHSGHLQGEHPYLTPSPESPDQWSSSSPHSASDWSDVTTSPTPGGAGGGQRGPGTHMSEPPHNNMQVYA
# Chain of Pro-neuregulin-1, membrane-bound isoform (Homo sapiens) (Q02297 whole entry, looked up, the tested form may be a part, canonical isoform): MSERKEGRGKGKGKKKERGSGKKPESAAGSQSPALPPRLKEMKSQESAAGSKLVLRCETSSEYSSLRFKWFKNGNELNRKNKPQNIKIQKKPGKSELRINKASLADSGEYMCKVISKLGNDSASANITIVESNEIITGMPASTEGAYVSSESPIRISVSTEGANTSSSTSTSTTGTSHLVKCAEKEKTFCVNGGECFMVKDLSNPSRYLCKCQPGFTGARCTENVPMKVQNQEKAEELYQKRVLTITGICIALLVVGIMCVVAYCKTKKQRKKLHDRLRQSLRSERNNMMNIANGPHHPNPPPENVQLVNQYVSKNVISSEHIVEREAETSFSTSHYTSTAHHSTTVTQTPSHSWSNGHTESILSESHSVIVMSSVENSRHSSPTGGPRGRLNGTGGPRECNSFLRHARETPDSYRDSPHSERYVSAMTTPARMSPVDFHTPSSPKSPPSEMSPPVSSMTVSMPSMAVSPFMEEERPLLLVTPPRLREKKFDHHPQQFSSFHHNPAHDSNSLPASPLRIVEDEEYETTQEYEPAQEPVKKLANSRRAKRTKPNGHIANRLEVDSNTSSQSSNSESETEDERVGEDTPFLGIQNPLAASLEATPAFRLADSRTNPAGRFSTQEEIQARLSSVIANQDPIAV
# Chain of Torsin-1A-interacting protein 2 (Homo sapiens) (Q8NFQ8 whole entry, looked up): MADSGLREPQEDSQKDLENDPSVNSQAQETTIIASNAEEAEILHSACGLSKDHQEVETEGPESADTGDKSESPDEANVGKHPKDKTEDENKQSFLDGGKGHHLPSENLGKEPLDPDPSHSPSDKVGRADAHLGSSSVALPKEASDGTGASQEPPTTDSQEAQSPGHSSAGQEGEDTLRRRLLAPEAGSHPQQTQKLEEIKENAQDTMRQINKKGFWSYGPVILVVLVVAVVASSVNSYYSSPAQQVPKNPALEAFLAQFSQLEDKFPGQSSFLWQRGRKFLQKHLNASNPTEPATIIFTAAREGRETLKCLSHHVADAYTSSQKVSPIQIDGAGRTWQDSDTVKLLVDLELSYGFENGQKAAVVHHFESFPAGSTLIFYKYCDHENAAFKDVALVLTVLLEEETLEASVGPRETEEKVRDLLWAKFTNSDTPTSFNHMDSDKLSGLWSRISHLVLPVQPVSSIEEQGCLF
SMILES,composite z-score [1],composite z-score [2],composite z-score [3],composite z-score [4],composite z-score [5],composite z-score [6],composite z-score [7],z-score [8],composite z-score [9],composite z-score [10],composite z-score [11],z-score [12],z-score [13],z-score [14],composite z-score [15],z-score [16],composite z-score [17],composite z-score [18],composite z-score [19],composite z-score [20]
COCCOC(=O)N1C(=O)[C@@]2(c3cc(C#CC4=CCCCC4)ccc31)[C@H](c1ccc(O)cc1)N1[C@H](c3ccccc3)[C@H](c3ccccc3)OC(=O)[C@H]1[C@@H]2C(=O)N1CCCCCCC1,2.57,-0.264,-0.06,0.0509,0.521,0.292,0.359,0.0812 (inactive),0.547,0.294,1.57,0.2 (inactive),-1.06 (inactive),0.776 (inactive),2.11,2.01 (inactive),0.367,1.42,1.13,0.0143
CCN1C(C)=C(C(=O)OC)[C@@H](c2ccccc2)N2C(=O)[C@@]3(C(=O)OC)O[C@@]12[C@@H]1C(=O)N(c2ccccc2)C(=O)[C@@H]13,-0.418,0.833,-0.0924,0.877,1.14,0.75,0.892,-0.909 (inactive),0.585,0.122,1.22,-0.806 (inactive),-1.23 (inactive),-0.325 (inactive),1.2,-0.0256 (inactive),-0.19,1.21,0.983,-0.087
CCc1cccc(NC(=O)O[C@H]2[C@H](OC(=O)Nc3ccccc3)[C@@H](OC(=O)Nc3ccccc3)[C@@H](OC)O[C@@H]2CO)c1,-0.0679,0.624,0.216,1.17,1.08,1.76,1.39,0.825 (inactive),0.891,-0.0831,1.54,1.77 (inactive),2.57 (inactive),1.97 (inactive),3.25,-0.0576 (inactive),-0.142,1.81,1.06,-0.0549
C[C@H]1COC(=O)[C@H](Cc2ccccc2)NC(=O)[C@@H](C)COC(=O)[C@H](Cc2ccccc2)NC1=O,-0.275,0.381,-0.136,0.718,0.694,0.815,1.11,-1.06 (inactive),0.0531,-0.0994,1.57,-0.743 (inactive),-1.27 (inactive),-0.278 (inactive),1.92,-0.208 (inactive),-0.243,0.996,1.13,-0.0781
CC(=O)NCCCC[C@@H]1NC(=O)[C@@H]2C[C@H](C(=O)NCCCCCCN(C)C)[C@H](c3ccc(O)cc3)N2C1=O,-0.438,1.71,0.0513,1.19,0.734,1.56,1.51,4.01 (inactive),0.541,0.797,1.54,0.146 (inactive),-0.542 (inactive),0.905 (inactive),2.4,1.02 (inactive),0.691,1.61,1.08,0.177
O=C/C=C/c1ccccc1Cl,0.206,-0.0907,-0.093,-0.0502,-0.221,1.05,-0.118,1.58 (inactive),0.224,0.171,-0.284,1.68 (inactive),-11 (active),-0.6 (inactive),0.54,0.0791 (inactive),-0.0336,-0.479,-0.709,-0.18
C=CCC(OC(C)=O)[C@@H]1[C@@H](N(Cc2ccc(-c3cccc(C(F)(F)F)c3)o2)C(=O)Cc2ccc(F)cc2)c2cc(OCCCO)ccc2N1C(=O)c1ccc(-c2ccccc2)cc1 (stereo not given in full),0.142,-0.0983,-0.129,-0.556,-0.606,-0.0704,-0.387,-0.245 (inactive),0.0417,-0.236,-0.621,-0.182 (inactive),-0.258 (inactive),-0.507 (inactive),0.239,-1.33 (inactive),-0.166,-0.325,-0.362,-0.238
CCN1C(C)=C(C(=O)OC)[C@@H](c2ccccc2)N2C(=O)[C@@]3(C(=O)OC)O[C@@]12[C@@H]1C(=O)N(C)C(=O)[C@@H]13,-0.217,0.139,-0.0125,0.735,0.949,0.825,1.18,-1.36 (inactive),0.264,-0.0994,0.962,-0.444 (inactive),-0.76 (inactive),1.74 (inactive),1.44,-0.0517 (inactive),-0.122,0.584,0.333,0.0692
C=C(CCCC)/C(=C/C[C@@H](OC(=O)c1ccncc1)c1ccc(CO)o1)c1cnc2ccccc2c1,-0.297,0.702,0.0263,1.08,1.59,0.786,0.743,-0.452 (inactive),0.972,0.224,1.54,0.396 (inactive),-2.43 (inactive),0.322 (inactive),2.54,1.25 (inactive),0.0561,1.64,1.02,0.0071
CC[C@H]1C2=C3C(CC[C@H]4C(OC)OC[C@](C)([C@@H]34)N(C(=O)OC(C)(C)C)C2)C(CO)C1CO (stereo not given in full),1.21,0.896,0.181,0.366,1.65,1.32,1.13,-0.342 (inactive),1.87,0.0053,1.4,-1.22 (inactive),1.21 (inactive),-0.565 (inactive),3.35,-0.468 (inactive),0.762,0.0676,1.11,0.477
Cc1cc(C)c(C(O)C2C=CC3C(=O)N(C)C(=O)C3N2N2CCCCC2)c(C)c1 (stereo not given),0.0308,0.563,0.205,1.02,1.69,0.918,1.3,0.251 (inactive),1.27,-0.206,1.54,-0.133 (inactive),1.08 (inactive),-0.376 (inactive),2.99,-0.587 (inactive),0.433,0.521,1.06,0.301
C[C@]1(C(=O)NCc2ccccc2)c2ccccc2C(=O)N(Cc2cc(C(F)(F)F)cc(C(F)(F)F)c2)[C@H]1c1ccc(CO)cc1,0.158,1.05,0.168,0.149,1.04,0.196,1.23,-1.65 (inactive),0.185,-0.359,1.58,-2 (inactive),-3.22 (inactive),-2.11 (inactive),1.51,2.13 (inactive),0.339,0.583,0.655,0.18
C=CC[C@]1(C(N)=O)N=C(c2ccc(OCCCO)cc2)O[C@H]1c1ccccc1CN=[N+]=[N-],1.12,1.36,-0.0881,-0.333,0.0233,1.87,1.34,1.2 (inactive),0.326,-0.0994,1.1,-1.36 (inactive),-0.881 (inactive),-0.655 (inactive),3.05,1.85 (inactive),0.0565,0.126,-0.907,0.0183
C#CCCCON=C1C[C@@H](O)[C@@H](O)[C@@H]2[C@@H]3C(=O)N(Cc4ccc5c(c4)OCO5)C(=O)[C@@H]3CC[C@@H]12,-0.158,-0.022,-0.0684,0.456,0.204,0.166,0.562,-0.177 (inactive),0.351,0.0695,0.652,0.755 (inactive),0.783 (inactive),0.271 (inactive),0.852,0.105 (inactive),-0.0367,-0.0201,0.0568,-0.0389
C[C@@H]1CC[C@H]2C(=O)N3[C@@H](CC[C@@H](C)[C@@H]3c3cccc(N4CCOCC4)c3)C(=O)N2[C@H]1c1cccc(N2CCOCC2)c1,0.0943,0.378,-0.166,0.616,0.92,0.414,1.1,-0.531 (inactive),0.619,1.3,0.52,0.123 (inactive),0.132 (inactive),0.651 (inactive),0.44,0.593 (inactive),-0.275,0.252,0.464,-0.012
O=C1O[C@@H](c2ccccc2)[C@@H](c2ccccc2)N2[C@@H](c3ccc(OCCO)cc3)[C@]3(C(=O)Nc4ccc(C#CCCO)cc43)[C@@H](C(=O)N3CCN(c4ncccn4)CC3)[C@H]12,-0.375,0.388,0.0364,0.617,0.731,1.2,1.2,0.126 (inactive),0.488,-0.171,1.54,0.772 (inactive),1.04 (inactive),3.71 (inactive),2.69,1.14 (inactive),-0.124,1.24,1.14,-0.0828
O=C1NC(=O)C2C1C=CC(C(O)C=Cc1ccc([N+](=O)[O-])cc1)N2Nc1ccccn1 (stereo not given),-0.273,0.224,0.102,0.212,1.15,-0.0777,0.966,0.126 (inactive),-0.199,-0.226,0.403,0.459 (inactive),1.31 (inactive),-0.108 (inactive),1.51,-0.298 (inactive),0.0866,0.289,-0.135,-0.094
O=C(NCC(F)(F)F)[C@@H]1c2ccccc2C(=O)N(Cc2ccccc2Cl)[C@H]1c1ccc(CO)cc1,1.39,-0.338,-0.0964,-0.601,-1.37,-0.341,1.39,-1.3 (inactive),0.214,-0.47,-0.809,-0.896 (inactive),-0.243 (inactive),0.0061 (inactive),1.18,0.939 (inactive),-0.605,-1.5,-1.14,-0.0721
